Results taken from PubChem BioAssay (NCATS).
Results filed as inconclusive are left out. Unmarked numbers belong to inactive results. Calls come from the whole dose curve; as a rule, active = well fitted activation curve with a large enough effect; inconclusive = small, poorly fitted or top-dose-only effect; inactive = no such curve, though single readings can be large or run the other way.

The compounds below were run against Cellular tumor antigen p53 (Homo sapiens) (UniProt P04637) (assay: Primary qHTS for small molecule compounds that upregulate eGFP-tagged delta133p53alpha (in N-terminal) cells. (AID 2060322;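 note: series mostly up to about 56 µM; 0% = DMSO vehicle and 100% = reference activator; nearly all actives have a fitted effect of over 75% in size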)). Conditions: NCI-H358 eGFP-delta133p53alpha fluorescence, 24 h; activation: hits give high values.
Summary of the method: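 NCI-H358 cells pre-induced 24 h with 10 ng/ml doxycycline to express N-terminal eGFP-delta133p53alpha, then dosed 24 h at 37C without doxycycline; fixed, Hoechst-stained, GFP intensity by laser scanning cytometry, normalized to DMSO (0%) and 57.5 uM 5-azacytidine (100%).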

Cellular tumor antigen p53 (Homo sapiens), sequence (P04637 whole entry, looked up): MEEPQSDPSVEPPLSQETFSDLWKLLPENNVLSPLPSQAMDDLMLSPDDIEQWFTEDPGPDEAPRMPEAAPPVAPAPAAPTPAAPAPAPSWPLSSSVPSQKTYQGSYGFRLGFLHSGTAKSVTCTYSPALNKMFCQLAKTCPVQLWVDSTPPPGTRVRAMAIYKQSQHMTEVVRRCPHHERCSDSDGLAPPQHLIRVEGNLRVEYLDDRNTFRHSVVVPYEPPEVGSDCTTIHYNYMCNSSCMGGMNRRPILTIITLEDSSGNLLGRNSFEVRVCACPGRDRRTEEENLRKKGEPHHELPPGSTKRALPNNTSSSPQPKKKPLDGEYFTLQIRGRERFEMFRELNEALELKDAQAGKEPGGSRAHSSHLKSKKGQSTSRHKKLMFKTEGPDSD

Row | Structure (SMILES) | activation
1 | C=C1C[C@]23C[C@H]1CC[C@H]2[C@]1(C)CC[C@H](O)[C@@](C)(C(=O)O)[C@H]1[C@@H]3C(=O)O | -6.11%
2 | CCCOc1ccc(-c2nc(OC)c3ccccc3n2)cc1 | -5.67%
3 | COc1cc(/C=C2\CC[C@H]3COC[C@@H](c4cc(F)c(F)c(F)c4)N3C2=O)ccc1-n1cnc(C)c1 | -13.7%
4 | CC/C=C/C=C/C1(C)OC(CC(CO)OC)=CC1=O (stereo unspecified) | 1.79%
5 | OC[C@H]1O[C@@H](OC[C@H]2O[C@@H](OC/C=C/c3ccccc3)[C@H](O)[C@@H](O)[C@@H]2O)[C@@H](O)[C@@H]1O | 20.5%
6 | CN1[C@@H]2CC[C@H]1CC(NC(=O)n1c(=O)[nH]c3ccccc31)C2 (stereo partly specified) | -9.21%
7 | COC1CC(=O)C23C(=O)NC(CC(C)C)C2C(C)C(C)=CC3/C=C(\C)CCCC1O (stereo unspecified) | 16.8%
8 | CC1CC(=O)[C@]2(O)C(C(=O)OCCc3ccc(O)cc3)=CO[C@@H](O[C@@H]3O[C@H](CO)[C@@H](O)[C@H](O)[C@H]3O)[C@H]12 (stereo partly specified) | -18.3%
9 | CC1CCC2C(C)(C)CC(C)(CO)C2(O)C1C(=O)O (stereo unspecified) | 15.3%
10 | CC1CCC2(NC1)OC1C(O)C3C4CCC5CC(O[C@@H]6O[C@H](CO)[C@@H](O)[C@H](O)[C@H]6O[C@@H]6O[C@@H](C)[C@H](O)[C@@H](O)[C@H]6O)CCC5(C)C4CCC3(C)C1C2C (stereo partly specified) | -15.3%
11 | C=C1CCC2C(C)(C(=O)O)CCCC2(C)C1CCC1=CCOC1=O (stereo unspecified) | 31.2%
